Drawing on PubChem BioAssay AID1053124 (Broad Institute, 2014), this text covers outcome for three molecules.

Structures are written as SMILES. Results with a measured potency or affinity are listed apart. Activity calls are given as the source filed them.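 The calls were made as follows: active = cell killing whose fitted half-effect concentration is at most twice the top valid dose tested; inconclusive = flat curve with 30 to 70% killing, or a poor fit; inactive = effect in the rising direction, plus the rest.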

A short description of the experiment: viability loss in A549 lung cells – cell-based, ATP luminescence, cherry-pick, set 2, cytotoxicity control, dose response (AID 1053124). As to conditions: ATP luminescence (CellTiter-Glo), 72 h; series mostly up to 26 µM.
For `CCn1c2ccccc2c(=O)c2ccccc21`, the molecule was classed as inactive.
The result for `CCCCN1C=C(C(=O)OC)C(c2ccccc2Cl)C(C(=O)OC)=C1` reads “inactive”; that for `O=C1CCc2cc(S(=O)(=O)NC(Cc3ccccc3)C(=O)NCCC3=CCCCC3)ccc2N1` (stereo not drawn), “inactive”.
